Screens: PubChem, National Center for Advancing Translational Sciences (NCATS)
HT1080 IDH1KD tx: qHTS for induction of synthetic lethality in tumor cells producing 2HG: qHTS for the HT-1080-IDH1KD cell line. HT-1080 IDH1 knockdown viability, ATP luminescence, 48 h. Potency, µM (top dose mostly 46.1 µM), inactives show at the highest dose activity, negative = toxicity, most hits filed as cytotoxic. 2% of 360,000 active. AID 686971, 2013;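 also: 0% = DMSO wells and -100% = cell-free medium wells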
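Knockdown cells (IDH1KD HT-1080) received compounds 2 h after plating at 750 cells/well and were kept 48 h at 37 °C in 5% FBS RPMI. A CellTiter-Glo luminescence read gave % activity for curve fitting.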
HT1080NT lethal: qHTS for induction of synthetic lethality in tumor cells producing 2HG: qHTS for the HT-1080-NT fibrosarcoma cell line; HT-1080-NT fibrosarcoma viability, CellTiter-Glo ATP luminescence, 48 h; Potency, µM (series often up to 46.1 µM), without a hit: top-dose activity, negative = less viability, hits mostly cytotoxic; 1.6% of 360,000 active;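 also: NT is the 2HG producing partner of a matched IDH1 knockdown line; 0% = DMSO-treated cells and -100% = media-only wells without cells; nearly all actives have a fitted effect of over 55% in size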
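Read-out is CellTiter-Glo luminescence after 10 minutes at room temperature, following 48 hours' compound treatment of HT-1080-NT cells (750 cells/well, RPMI, 5% FBS, 37 degrees C).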
KB-V1 MDR tox: qHTS assay for MDR1-selective chemotherapeutics: Primary screen using the drug-selected MDR subline cells KB-V1; Potency, µM (top dose mostly 46.1 µM), actives largely listed as cytotoxic; AID 1347076, 2019; KB-V1 MDR cells viability, CellTiter-Glo, 72 h; 3.4% of 400,000 active; also: nearly all actives have a fitted effect of over 60% in size
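Readout: CellTiter-Glo luminescence, 10 min after addition. Cells: KB-V1 MDR subline, 72 h at 37 degrees C with compound. Analysis: corrected, normalized data fitted to concentration-effect curves.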
KB-3-1 tox: qHTS assay for MDR1-selective chemotherapeutics: Primary screen using the parental adenocarcinoma cell KB-3-1 | 1.4% of 400,000 active | KB-3-1 viability, CellTiter-Glo ATP luminescence, 72 h | AID 1347075, 2019 | Potency, µM (series often up to 46.1 µM), hits mostly cytotoxic; also: nearly all actives have a fitted effect of over 60% in size
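Screening of KB-3-1 cells (DMEM, 10% FBS, phenol-red free) ran from lowest to highest compound concentration; after 72 h at 37 °C viability was read luminescently and curves fitted.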
* hit, by the source's call; i = inactive; ? = inconclusive; . = no result given; ! = a repeat was not active; [ ] = dose if it differs, or a comment. An excerpt weighted towards active compounds, which were near 5.7% of everything screened. Calls follow the shape of the dose curve; as a rule, active = well fitted curve in the direction sought with a large enough effect; inconclusive = small, poorly fitted or top-dose-only effect, or another doubt; inactive = no such curve, though single readings can be large; an effect the other way counts as inactive or inconclusive. Unless noted, % is scaled to controls: 0 for no effect and ±100 for the full control effect; potency is read from the fitted curve at half-maximal effect.

SMILES | HT1080 IDH1KD tx | HT1080NT lethal | KB-V1 MDR tox | KB-3-1 tox
O=C1CC(c2ccccc2)CC(O)=C1C=NC1CCCCCC1 (configuration not stated) | ? | -29.9% | i | i
O=C(Nc1ccccc1Cl)C1CCN(Cc2cnn(-c3ccccc3)c2-n2cccc2)CC1 | ? | -24.7% | 23.1µM* | 18.4µM*
CCN(CC)CC(=O)Nc1ccc(-c2nc3cc(NC(=O)CN(CC)CC)ccc3o2)cc1 | -2.9% | -2.7% | 18.4µM* | ?
NC(=NCCCCCCN=C(N)/N=C(\N)Nc1ccc(Cl)cc1)/N=C(\N)Nc1ccc(Cl)cc1 | 18.4µM*! | 14.6µM*! | ? | ?
Cc1ccc(/C=N/Nc2nc3ccccc3[nH]2)s1 | -6.6% | 1.5% | 14.6µM* | i
O=C1C2C3c4ccccc4C(c4ccccc43)C2C(=O)N1c1nc(-c2ccccc2)cs1 (configuration not stated) | 2.2% | -0.2% | i | i
CC(C)c1ccc(CN2CCC2(C)C(=O)Nc2ccc3c(c2)OCO3)cc1 (configuration not stated) | ? | ? | ? | 16.4µM*
COc1ccc(NS(=O)(=O)c2ccccc2)cc1NS(=O)(=O)c1ccccc1 | . | . | i | i
CN(C)CCNc1ncnc2ccc(-c3ccc4c(c3)OCO4)cc12 | . | . | i | i
COc1ccc(CCNc2nc(-c3cccnc3)nc3ccccc23)cc1OC | 10.3µM* | ? | 8.2µM* | i
O=C(Nc1cc(S(=O)(=O)N2CCCCC2)ccc1Cl)c1ccccc1NS(=O)(=O)c1ccc(F)cc1 | ? | 0.581µM* | ? | 4.61µM*
CC(=O)OC(C=C(C)C)C/C(C)=C/COc1c2ccoc2cc2oc(=O)ccc12 (configuration not stated) | -1.9% | 0.0% | i | i
Cc1ncccc1C(=O)N1CCCC(c2cc(C(=O)Nc3ccc(C(C)(C)C)cc3)no2)C1 (configuration not stated) | ? | 20.6µM* | i | i
CCN(CC)c1sc(S(=O)(=O)c2ccccc2)nc1S(=O)(=O)c1ccc(C)cc1 | . | . | ? | i
CC(=O)c1ccc(NC(=O)CSc2ccc3nc(-c4ccccc4)cn3n2)cc1 | . | . | i | i
O=C(Cn1cc(C(=O)C2CC2)c2ccccc21)Nc1ccc(Br)cc1 | . | . | i | i
c1ccc2sc(NC3=NCN(C4CCCCCC4)CN3)nc2c1 | 3.0% | -1.3% | 20.6µM* | ?
CCCCCC(=O)Nc1nc2ccccc2[nH]1 | ? | ? | ? | 23.1µM*
CN(C)c1nc(-c2cn(CCC#N)c3ccccc23)cs1 | 25.9µM* | ? | i | i
CC(COc1ccccc1)N1CCC(CO)(CCc2ccccc2)CC1 (configuration not stated) | ? | 16.4µM* | ? | i
c1ccc(-c2nc(NCCCn3ccnc3)c3ccccc3n2)cc1 | -10.7% | -6.4% | ? | i
CCCCCc1ccc(S(=O)(=O)NCCc2ccncc2)cc1 | ? | -14.8% | 3.26µM* | ?
NC(=O)C1(c2ccccc2)CCC(=O)N1c1ccccc1 (configuration not stated) | 2.3% | 16.9% | i | i
CCOc1ccc(Nc2nc(N)nc(CN3CCN(c4ccccc4F)CC3)n2)cc1 | -16.3% | -1.3% | ? | i
CCN(CC)c1ccc(NC(=O)COc2ccccc2C#N)cc1S(=O)(=O)Nc1ccc(OC)cc1 | 11.4% | 0.7% | 3.66µM* | i
SMILES | HT1080 IDH1KD tx | HT1080NT lethal | KB-V1 MDR tox | KB-3-1 tox
N#Cc1ncc(Br)cn1 | 14.4% | 0.7% | . | .
CCOc1ccc(NC(=O)Cc2csc(COc3cccc(C)c3)n2)cc1 | . | . | i | i
O=C(CN1CCN(S(=O)(=O)c2ccc3ccccc3c2)CC1)Nc1ccc(N2CCOCC2)cc1 | -9.8% | -4.2% | i | i
CC[N+](CC)(CC)CCOc1cccc(OCC[N+](CC)(CC)CC)c1OCC[N+](CC)(CC)CC | 11.6% | 24.6% | i | i
CC(C)C[C@H](N)c1nnc(SCc2ccc(Cl)cc2)o1 | ? | -16.7% | i | i
COc1ccccc1-c1nnc(C2CCN(C(=O)c3cccc(Cl)c3)CC2)o1 | . | . | ? | i
Cc1cc(C)c(NC(=O)CSc2nnc(-c3ccncc3)n2Cc2ccco2)c(Cl)c1 | 1.5% | -0.2% | 23.1µM* | ?
CCOc1ccc(-c2nc(SCC(=O)Nc3cc(F)ccc3F)n3[nH]c(=O)cc3n2)cc1 | . | . | ? | i
CCOC(=O)N1CCN(C(=O)CSCC(=O)Nc2nc(-c3ccccc3)cs2)CC1 | -15.3% | -7.2% | 16.4µM* | i
Cc1cccc(OCCCN2CCCCCC2)c1 | 8.6%[9.24 µM] | 1.8% | i | i
COC(=O)c1ccc2c(c1)C(C)(C)C(/C=C/c1ccccc1O)=[N+]2C | 3.55µM* | 4.47µM* | ? | 4.47µM*
Clc1ccccc1C(c1ccccc1)(c1ccccc1)n1ccnc1 | ? | ? | 14.6µM* | i
COC(=O)c1cc2oc3ccccc3c2n1Cc1nc(-c2cccc(C)c2)oc1C | . | . | i | i
O=Cc1cc(Cl)ccc1OCCN1CCC(Cc2ccccc2)CC1 | ? | 20.6µM* | i | ?
CN(C)c1cc(O)c(C(=S)Nc2ccccc2)c(N(C)C)c1 | -16.4% | -15.5% | 16.4µM* | ?
COc1ccc(-n2nnnc2SCC(=O)Nc2ccc3c(c2)OCCO3)c(OC)c1 | -14.5% | -9.0% | i | i
CN(C)S(=O)(=O)c1ccc(C(=O)Nc2nc(-c3ccccc3)c(C(=O)c3ccccc3)s2)cc1 | -4.1% | 10.1% | 16.4µM* | i
COc1ccc(OC)c(NC(=O)C2CCN(Cc3cnn(-c4ccccc4)c3-n3cccc3)CC2)c1 | ? | -2.0% | 8.2µM* | i
COc1ccccc1N1CCN(C2CCN(C(=O)c3cccc(F)c3)CC2)CC1 | -0.8% | 6.8% | 16.4µM* | i
O=S(=O)(Nc1cccc(-c2cn3cccnc3n2)c1)c1ccc(-c2ccccc2)cc1 | -6.9% | -6.2% | i | i
CN1CCN(c2ccccc2NC(=O)c2ccc(-c3ccc(Br)cc3)o2)CC1 | 2.59µM* | ? | ? | ?
CCOC(=O)c1cnc(-n2nc(C)cc2C)nc1Nc1ccc(O)cc1 | 9.5% | 15.5% | ? | ?
Cc1ccc(N2CCN(C(=O)c3ccccc3)CC2)c(C)c1 | 1.1% | 4.9% | i | i
CCOC(=O)c1c(C)[nH]c(C)c1S(=O)(=O)N(C)CC(=O)Nc1ccc(C)cc1Br | . | . | i | i
